The source of these data is PubChem BioAssay AID624296 (National Center for Advancing Translational Sciences (NCATS), 2012).

About 9,900 (2.8%) of roughly 350,000 compounds were called active. Roughly 15% stayed inconclusive and do not appear here. The call rests on the fitted dose curve; in most records, active means well fitted activation curve with a large enough effect; inconclusive means small, poorly fitted or top-dose-only effect; inactive means no such curve, though single readings can be large or run the other way. The list comes from a sample in which actives are over-represented; it also holds similar structures and randomly drawn compounds. A call without a number means that no potency is given here.
Potency means the concentration at half of the fitted maximal effect.

The assay is described as follows: A quantitative high throughput screen for small molecules that induce DNA re-replication in MCF 10a normal breast cells. Further: nearly all actives have a fitted effect of over 50% in size. To be noted: MCF 10A DNA re-replication, Hoechst nuclear intensity, 48 h; series mostly up to 46.1 µM.
As for `Cc1ccc(S(=O)(=O)CCC(=O)OCC(=O)N(C)Cc2ccccc2)cc1`, the Potency entry is “inactive”.

Consider `O=C(CSc1ccc(/C=N/NC(=O)c2cccc(F)c2)o1)Nc1ccccc1`, for which the Potency entry was “inactive”.

On to `CCc1ccc2c(c1)C(c1ccc([N+](=O)[O-])cc1)=NNC(c1ccccc1)=N2`, for which the Potency result is “inactive”.

`Cc1cc(C)c(S(=O)(=O)c2ccccc2)c(OC(=O)c2c(F)cccc2Cl)n1`: the Potency is 16.4 µM (active).

Take `CCCN(C(=O)COC(=O)CNS(=O)(=O)c1ccc(NC(C)=O)cc1)C1CCS(=O)(=O)C1` (configuration not stated): the Potency result is “inactive”.

As to `Cc1ccc(NC(=O)NC2CCCCC2)cc1S(=O)(=O)N1CCOCC1`, the Potency entry is “inactive”.

For the molecule `O=C(CSc1ncn[nH]1)Nc1ccc(Br)cc1Br`, the Potency entry is “inactive”.

`CC1CCCCN1CC(=O)NCc1ccc2c(c1)OCO2` (configuration not stated): the Potency result was “inactive”.

As for `CCC1(C)Cc2c(sc3nc(SC)nc(N)c23)CO1` (configuration not stated), the Potency result was “inactive”.

Regarding `O=C(/C=C/c1ccc(Cl)c([N+](=O)[O-])c1)c1cccnc1`, the Potency was 5.17 µM (active).

Take `COc1ccc(CCNC(=O)c2cc(-c3ccc4c(c3)OCO4)on2)cc1OC`: the Potency result is “inactive”.

Consider `O=C1CC(c2ccccc2)C(c2ccccc2)=NN1` (configuration not stated), for which the Potency entry is “inactive”.

As to `COc1ccc(-c2ccc3c(c2)[C@@H]2C[C@H](N(C)S(=O)(=O)c4ccccc4)[C@H]([C@H](C)O)C(=O)N2CC3)cc1`, the Potency entry was “inactive”.

Regarding `O=C(N/N=C\c1cc2c(cc1Cl)OCO2)c1ccc(Br)s1`, the Potency is 5.8 µM (active).

As to `CC(OC(=O)c1ccc([N+](=O)[O-])cc1)C(=O)NCC1CCCCC1` (configuration not stated), the Potency entry is “inactive”.

`CC(=O)c1c(OCC(=O)N(C)C2CCCCC2)ccc2c(C)cc(=O)oc12`: the Potency result is “inactive”.

Turning to `Cc1cc(NCc2ccco2)n2c(nc3ccccc32)c1C#N`, the Potency was 16.4 µM (active).

As for `CSc1ncccc1C(=O)NCC(c1ccco1)N1CCCCC1` (configuration not stated), the Potency entry was “inactive”.

In the case of `O=S1(=O)CSCS(=O)(=O)C1`, the Potency entry is “inactive”.

Take `CC(C)(C)OC(=O)NCCCCCNC(=O)c1[nH]cnc1C(=O)Nc1nccs1`: the Potency result was “inactive”.

As for `COC(=O)[C@]1(Cc2ccccc2)N[C@H](CN(C)S(=O)(=O)c2ccc(OC(F)(F)F)cc2)[C@@H]2C(=O)N(Cc3ccccc3)C(=O)[C@@H]21`, the Potency result was “inactive”.

`O=C(OCC(=O)N1CCc2ccccc21)c1ccc([N+](=O)[O-])cc1`: the Potency result was “inactive”.

`Cc1ccc(OCC(=O)Nc2ccc(NC(=O)c3cccs3)cc2)c(C)c1`: the Potency was 20.6 µM (active).

Consider `CCc1sc(C(=O)N2CCN(CC(=O)Nc3cccc(F)c3)CC2)cc1C`, for which the Potency result was “inactive”.

As for `Cc1ccc(C(=O)CN2C(=O)NC3(CCOc4ccccc43)C2=O)s1` (configuration not stated), the Potency result was “inactive”.

`CCCCCCC(=O)Nc1nc(C)c(-c2csc(Nc3cc(Cl)ccc3OC)n2)s1`: the Potency entry is “inactive”.

As for `Cc1onc(-c2ccccc2Cl)c1C(=O)OCC(=O)c1ccccc1`, the Potency was 16.4 µM (active).

In the case of `CNN/C(N=Cc1ccc([N+](=O)[O-])s1)=N\S(=O)(=O)c1cc(C)c(Cl)cc1SCc1ccccc1`, the Potency result is “inactive”.

As to `N#Cc1c(-c2ccccc2)nc(SCc2ccc([N+](=O)[O-])cc2)[nH]c1=O`, the Potency entry is “inactive”.

Take `CCOc1ccc(C(=O)CCN2CCOCC2)cc1`: the Potency was 18.4 µM (active).

Turning to `Cn1cc(CCC(=O)NCc2ccc3c(c2)OCO3)c2ccccc21`, the Potency result is “inactive”.

In the case of `CC(=O)C[C@H](O)CC(=O)[C@@H]1OC(=O)[C@@H](C)C/C=C\Cc2ccccc21`, the Potency result is “inactive”.

For `CCCn1c(CCNc2nc(-c3ccc(OC)cc3)cs2)nc2ccccc21`, the Potency entry was “inactive”.

On to `O=C(COC(=O)COc1cc(Cl)c(Cl)cc1Cl)NC1CC1`, for which the Potency entry is “inactive”.

Take `COC1=NC2=NCCN2C(OC)=N1`: the Potency entry is “inactive”.

Consider `COC(=O)[C@]1(Cc2ccccc2)N[C@H](CN(C)S(=O)(=O)c2ccc(OC(F)(F)F)cc2)[C@@H]2C(=O)N(C)C(=O)[C@@H]21`, for which the Potency entry is “inactive”.

With `COc1ccc2c(c1)C=CC1(O2)N(CCO)c2ccccc2C1(C)C` (configuration not stated), the Potency is 20.6 µM (active).

Turning to `CC(=O)c1sc(N/N=C/c2ccc(C(C)C)cc2)nc1C`, the Potency is 13 µM (active).

For the molecule `CN(C(=O)c1cccc(NC(=O)Cc2cccc(NC(=O)C3CCCN(C(=O)C4CC4)C3)c2)c1)C1CCC1` (configuration not stated), the Potency entry is “inactive”.

As to `CC1CC(=O)Nc2ccccc2N1C(=O)COc1ccc2cc(Br)ccc2c1` (configuration not stated), the Potency result was “inactive”.

Consider `COc1ccccc1CSc1nc2ccccc2[nH]1`, for which the Potency was 8.2 µM (active).

On to `COCCNC(=O)COc1ccc(N(C)S(=O)(=O)c2ccc3ccccc3c2)cc1`, for which the Potency entry is “inactive”.

With `O=C(Cc1cccc2ccccc12)Nc1ccc2oc(-c3ccccc3)nc2c1`, the Potency entry is “inactive”.

Consider `NC(=O)C1(N2CCCC2)CCN(Cc2ccccc2)CC1`, for which the Potency result was “inactive”.

Turning to `COc1ccccc1N(CC(=O)Nc1c(C)n(C)n(-c2ccccc2)c1=O)S(=O)(=O)c1ccccc1`, the Potency result is “inactive”.

In the case of `Cc1ccc(C(=O)CSc2ccccc2C(=O)O)cc1`, the Potency result is “inactive”.

For the molecule `O=C(Cc1csc(Nc2nc(=S)[nH]c3ccccc23)n1)NCCCN1CCN(c2cccc(Cl)c2)CC1`, the Potency was 14.6 µM (active).

For `CCC1([N+](=O)[O-])COC(c2ccc(C)cc2)OC1` (configuration not stated), the Potency entry was “inactive”.

`N#Cc1c(C(F)(F)F)cc(-c2ccc(Cl)cc2)nc1SCC(=O)O`: the Potency result is “inactive”.

`CC(C)(C)OC(=O)C[C@@H]1C/C=C\C[C@@H](CC(=O)NCCO)C(=O)N[C@H](Cc2c[nH]c3ccccc23)COC1=O`: the Potency entry was “inactive”.

Regarding `CC(=O)c1c(N2CCN(c3ccc(F)cc3)CC2)nc(=S)n(-c2ccccc2)c1C`, the Potency result is “inactive”.

With `Cn1c2ccccc2c(=O)c2c(O)cccc21`, the Potency entry was “inactive”.

As for `O=C(CCc1nnc(Cc2ccc3c(c2)OCO3)o1)NCCc1ccccc1Cl`, the Potency was 20.6 µM (active).

For the molecule `COc1ccc(NC(=O)CN(C)C(=O)c2cc(C3CC3)nn2-c2ccccc2)cc1`, the Potency entry is “inactive”.

For `O=C(Nc1ccc2c(c1)OCO2)C1CC1(Cl)Cl` (configuration not stated), the Potency entry is “inactive”.

Take `CC(=O)NC(CC(=O)Nc1ccc(S(=O)(=O)N2CCOCC2)cc1)c1ccccc1` (configuration not stated): the Potency result is “inactive”.

On to `Cc1c(NC(=O)CN(C)CC(=O)Nc2ccc(F)c(F)c2F)c(=O)n(-c2ccccc2)n1C`, for which the Potency result was “inactive”.

Regarding `CCOC(=O)CCCN1CC(O)=C(c2nc3ccccc3s2)C1=N`, the Potency result was “inactive”.

In the case of `NC(N)=Nc1nc(-c2ccccc2)c2cc(Cl)ccc2n1`, the Potency entry is “inactive”.

For `COc1ccccc1C(=O)Nn1c(-c2cccs2)nc2ccccc2c1=O`, the Potency result was “inactive”.

Consider `CCOc1ccc(-n2c(SCC(=O)OC)nc3sc4c(c3c2=O)CCN(C)C4)cc1`, for which the Potency entry was “inactive”.

As to `O=C(/C=C/c1ccco1)NC(=S)N1CCCCC1`, the Potency result was “inactive”.
